Results: the supplement of paper PMC10498489
In all, about 2,300 compounds went through this assay and about 330 (14%) showed activity.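 The calls were made as follows: active = median modified Z-score above 1.96; inactive = 1.96 or below.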 These entries were drawn from the full list.

The compounds below were run on HepG2 Srxn1-GFP reporter cells (+30 nM CDDO-Me) (assay: Srxn1-GFP intensity median modified Z-score relative to plate median; higher = stronger NRF2 / oxidative stress reporter activation, active = hit call of the paper). Settings: 10 µM; exposure time: 24h.
In short: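 Per-cell cytoplasmic GFP was measured on confocal images of formaldehyde-fixed, Hoechst-stained HepG2 Srxn1-GFP BAC reporter cells, excluding images with fewer than 100 cells. Before this, the cells (20,000 per well, 96-well plates) were co-exposed for 24 h to compound at 10 μM and an NRF2 activator at 30 nM with ≤0.1% DMSO, in three replicate plates. Each value is the median over replicates of the per-plate modified Z-score of GFP intensity. That score was scaled with 1.4826 × median absolute deviation.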

Row | SMILES | Srxn1-GFP intensity median modified Z-score
1 | O=c1c(O)c(-c2ccc(O)c(O)c2)oc2c(O)c(O)cc(O)c12 [euspeclibcmpd1684] | -0.455 (inactive)
2 | C[C@]12CCC3C(CC[C@H]4C[C@@H](O)CC[C@]34C)C1CCC2=O (stereo partly specified) [euspeclibcmpd2371] | -0.083 (inactive)
3 | N[C@H](CO)Cc1ccccc1 [euspeclibcmpd1743] | -0.578 (inactive)
4 | O=[N+]([O-])c1ccc([As](=O)(O)O)cc1 [euspeclibcmpd2468] | 0.0717 (inactive)
5 | CC(=O)Nc1cc([As](=O)(O)O)ccc1O [euspeclibcmpd2446] | 0.0429 (inactive)
6 | O=[N+]([O-])c1cc([As](=O)(O)O)ccc1O [euspeclibcmpd2449] | 14.6 (active)
7 | c1cncc(C2=NCCC2)c1 [euspeclibcmpd2209] | 0 (inactive)
8 | COc1ccc(/C=C/c2cc(O)cc(O)c2)cc1 [euspeclibcmpd1373] | 0.31 (inactive)
9 | COc1cc2c(cc1OC)[C@@]13CCN4CC5=CCOC6CC(=O)N2C1[C@H]6[C@H]5C[C@H]43 (stereo partly specified) [euspeclibcmpd1053] | 1.74 (inactive)
10 | C=CCN1CCC23c4c5ccc(O)c4OC2C(=O)CC[C@@]3(O)[C@H]1C5 (stereo partly specified) [euspeclibcmpd455] | -0.148 (inactive)
11 | CC(CCc1ccccc1)NC(C)C(O)c1ccc(O)cc1 (stereo unspecified) [euspeclibcmpd217] | 6.08 (active)
12 | CC(Cc1ccc(O)cc1)NCC(O)c1cc(O)cc(O)c1 (stereo unspecified) [euspeclibcmpd366] | 0.124 (inactive)
13 | C[C@@H]([C@H](O)c1ccccc1)N(C)C [euspeclibcmpd1255] | 0.2 (inactive)
14 | CC1(C)C(C=C(Cl)Cl)C1C(=O)OC(C#N)c1cccc(Oc2ccccc2)c1 (stereo unspecified) [euspeclibcmpd1141] | -0.358 (inactive)
15 | C=CCc1ccc2c(c1)OCO2 [euspeclibcmpd1477] | -0.318 (inactive)
16 | O=C(COc1ccc2ccccc2c1)N1CCN(Cc2ccc3c(c2)OCO3)CC1 | 4.61 (active)
17 | O=C(COc1ccc(Br)cc1Cl)N1CCN(Cc2ccc3c(c2)OCO3)CC1 | 0.363 (inactive)
18 | CCOP(=S)(OCC)Oc1nc(Cl)c(Cl)cc1Cl [euspeclibcmpd1024] | 0.883 (inactive)
19 | COc1cccc2c1cc([N+](=O)[O-])c1c(C(=O)O)cc3c(c12)OCO3 [euspeclibcmpd2326] | 0.769 (inactive)
20 | COC(C)CC(=O)Nc1ccc([N+](=O)[O-])c(C(F)(F)F)c1 (stereo unspecified) | 1.79 (inactive)
21 | N=c1ccc(C(N)=O)c[nH]1 [euspeclibcmpd1777] | 0.117 (inactive)
22 | CN1C2CC[C@@H]1C[C@@H](OC(=O)C(CO)c1ccccc1)C2 (stereo partly specified) [euspeclibcmpd2101] | 0.179 (inactive)
23 | Cc1cc2c(C(C)C)c(O)c(O)c(C=O)c2c(O)c1-c1c(C)cc2c(C(C)C)c(O)c(O)c(C=O)c2c1O [euspeclibcmpd1471] | 3.88 (active)

Row | SMILES | Srxn1-GFP intensity median modified Z-score
24 | Cc1cc2c(C(C)C)c(O)c(O)c(C=O)c2c(O)c1-c1c(C)cc2c(C(C)C)c(O)c(O)c(C=O)c2c1O [euspeclibcmpd2093] | 3.73 (active)
25 | CN1C2CCC1CC(OC(=O)C(CO)c1ccccc1)C2 (stereo unspecified) [euspeclibcmpd2059] | -0.875 (inactive)
26 | CC[C@@]1(O)C(=O)OCc2c1cc1n(c2=O)Cc2cc3ccccc3nc2-1 [euspeclibcmpd1447] | -0.602 (inactive)
27 | COP(=O)(OC)C(O)C(Cl)(Cl)Cl (stereo unspecified) [euspeclibcmpd866] | 3.07 (active)
28 | CCC(COC(=O)c1cc(OC)c(OC)c(OC)c1)(c1ccccc1)N(C)C (stereo unspecified) [euspeclibcmpd1183] | -0.264 (inactive)
29 | Oc1ccc2c3c1OC1[C@@H](O)CC[C@@]4(O)[C@@H](C2)N(CC2CCC2)CC[C@]314 (stereo partly specified) [euspeclibcmpd978] | 0.208 (inactive)
30 | COC(=O)C(c1ccccc1)C1CCCCN1 (stereo unspecified) [euspeclibcmpd885] | -0.181 (inactive)
31 | CN(C)C(=O)Oc1cccc([N+](C)(C)C)c1 [euspeclibcmpd207] | 0.0711 (inactive)
32 | CC(C)c1cc2c(c(O)c1O)[C@@]1(C(=O)O)CCCC(C)(C)C1CC2 (stereo partly specified) [euspeclibcmpd2302] | 5.33 (active)
33 | c1ccc2c(c1)Nc1ccccc1S2 [euspeclibcmpd928] | 0.0728 (inactive)
34 | NCCc1c[nH]c2ccccc12 [euspeclibcmpd1506] | -0.231 (inactive)
35 | S=C=NCc1ccccc1 [euspeclibcmpd1105] | 100 (active)
36 | NNCc1ccccc1 [euspeclibcmpd1327] | 0.32 (inactive)
37 | CC(=O)c1c(O)cc(C)oc1=O [euspeclibcmpd1006] | 15.5 (active)
38 | CN(C)C1C(=O)C(C(N)=O)C(=O)[C@@]2(O)C(=O)C3C(=O)c4c(O)ccc(Cl)c4[C@@](C)(O)[C@H]3C[C@@H]12 (stereo partly specified) [euspeclibcmpd61] | 0.0407 (inactive)
39 | NCC(CC(=O)O)c1ccc(Cl)cc1 (stereo unspecified) [euspeclibcmpd593] | -0.2 (inactive)
40 | CN(C)C1C(=O)C(C(N)=O)C(=O)[C@@]2(O)C(=O)C3C(=O)c4c(O)cccc4[C@@](C)(O)[C@H]3C[C@@H]12 (stereo partly specified) [euspeclibcmpd288] | 0.167 (inactive)
41 | CC(C)(O)[C@@H]1[C@H]2OC(=O)[C@@H]1[C@]1(O)C[C@H]3O[C@]34C(=O)O[C@H]2[C@]14C [euspeclibcmpd1439] | -0.455 (inactive)
42 | C=C(C)[C@@H]1[C@H]2OC(=O)[C@@H]1[C@]1(O)C[C@H]3O[C@]34C(=O)O[C@H]2[C@]14C [euspeclibcmpd1351] | 17.9 (active)
43 | CCC(C)C(=O)O[C@@H]1C[C@@]2(C)[C@H](c3ccoc3)OC(=O)CC23OC2(C)OC34[C@H](OC(=O)C(C)C)[C@@]3(O)[C@@H](OC(=O)C5(C)OC5C)[C@@]5(C)C[C@]3(O)[C@@](C)([C@H]5CC(=O)OC)C14O2 (stereo partly specified) [euspeclibcmpd1627] | 0.307 (inactive)
44 | COc1c2c(cc3c1OCO3)CC[N+](C)=C2 [euspeclibcmpd2418] | 0.209 (inactive)
45 | CNCC(=O)c1ccc(O)c(O)c1 [euspeclibcmpd922] | -1.16 (inactive)
46 | CCC1(CC)C(=O)NC(=O)NC1=O [euspeclibcmpd2126] | 0.302 (inactive)
